# Source: article PMC7862700, “An all-to-all approach to the identification of sequence-specific readers for epigenetic DNA modifications on cytosine”
# Assays:
# Assay in all cases: DAPPL (digital affinity profiling via proximity ligation, sequencing); 10 mM Tris-HCl pH 7.5, 50 mM NaCl, 1 mM DTT, 4% glycerol, room temperature, 30 min; GST-TFs on glutathione beads, 16-mer random dsDNA library, 0.1% formaldehyde crosslink after washing; high values mean tight binding
# FEV = biological target: T1, FEV (Homo sapiens, UniProt Q99581 1-238); details: protein: recombinant; tags: N-terminal GST; dsDNA, one strand shown
# T1 sequence: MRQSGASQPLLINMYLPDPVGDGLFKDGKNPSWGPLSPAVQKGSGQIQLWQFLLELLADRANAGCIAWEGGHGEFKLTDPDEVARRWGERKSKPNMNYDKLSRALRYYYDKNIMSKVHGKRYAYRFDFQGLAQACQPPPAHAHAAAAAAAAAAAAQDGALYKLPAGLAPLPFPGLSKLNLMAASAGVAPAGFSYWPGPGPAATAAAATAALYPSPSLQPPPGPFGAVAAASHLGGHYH
# Outline: (§1)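 Binding signal is each hexamer's read frequency for a factor divided by its frequency in the tag-only sample. The factors were GST-fused human transcription factors from yeast, captured on glutathione beads, DNA-barcoded and pooled with that sample. Pools were incubated with 200 nmole of a random double-stranded 16-mer DNA library in Tris/NaCl/DTT/glycerol buffer at room temperature for 30 min, then washed, crosslinked with 0.1% formaldehyde, proximity-ligated with BsaI/T4 ligase (1 h, 37 °C), PCR-amplified and sequenced on an Illumina NextSeq500.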
# ETV5 = ETV5 (Homo sapiens, UniProt P41161 1-510); details: protein: recombinant; tags: N-terminal GST; dsDNA, one strand shown
# Outline: as §1
# HSF1 = HSF1 (Homo sapiens, UniProt Q00613 1-529); details: protein: recombinant; tags: N-terminal GST; chain copies: 3; dsDNA, one strand shown
# Outline: as §1
# SPIC = biological target: T2, SPIC (Homo sapiens, UniProt Q8N5J4 1-248); details: protein: recombinant; tags: N-terminal GST; dsDNA, one strand shown
# T2 sequence: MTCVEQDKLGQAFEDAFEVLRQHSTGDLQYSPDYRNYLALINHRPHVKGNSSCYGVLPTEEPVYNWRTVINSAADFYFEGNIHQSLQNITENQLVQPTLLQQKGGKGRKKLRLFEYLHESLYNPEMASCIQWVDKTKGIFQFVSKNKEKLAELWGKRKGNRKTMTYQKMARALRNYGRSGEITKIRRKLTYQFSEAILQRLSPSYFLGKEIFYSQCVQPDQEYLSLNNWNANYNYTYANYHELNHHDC
# Outline: as §1
# ELF4 = ELF4 (Homo sapiens, UniProt Q99607 1-663); details: protein: recombinant; tags: N-terminal GST; dsDNA, one strand shown
# Outline: as §1
# ELK4 = biological target: T3, ELK4 (Homo sapiens, UniProt P28324-2 1-405); details: protein: recombinant; tags: N-terminal GST; dsDNA, one strand shown
# T3 sequence: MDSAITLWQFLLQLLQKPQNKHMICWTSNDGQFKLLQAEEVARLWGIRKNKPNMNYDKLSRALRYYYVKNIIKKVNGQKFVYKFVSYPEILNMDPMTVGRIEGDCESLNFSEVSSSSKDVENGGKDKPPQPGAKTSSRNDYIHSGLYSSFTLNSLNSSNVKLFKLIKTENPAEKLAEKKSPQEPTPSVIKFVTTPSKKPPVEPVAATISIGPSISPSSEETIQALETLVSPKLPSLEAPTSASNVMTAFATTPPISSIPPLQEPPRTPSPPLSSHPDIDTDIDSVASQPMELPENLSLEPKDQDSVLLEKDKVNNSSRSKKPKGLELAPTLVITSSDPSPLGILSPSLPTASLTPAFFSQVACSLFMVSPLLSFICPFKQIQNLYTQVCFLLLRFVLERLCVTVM
# Outline: as §1
# ELF3 = biological target: T4, ELF3 (Homo sapiens, UniProt P78545 1-371); details: protein: recombinant; tags: N-terminal GST; dsDNA, one strand shown
# T4 sequence: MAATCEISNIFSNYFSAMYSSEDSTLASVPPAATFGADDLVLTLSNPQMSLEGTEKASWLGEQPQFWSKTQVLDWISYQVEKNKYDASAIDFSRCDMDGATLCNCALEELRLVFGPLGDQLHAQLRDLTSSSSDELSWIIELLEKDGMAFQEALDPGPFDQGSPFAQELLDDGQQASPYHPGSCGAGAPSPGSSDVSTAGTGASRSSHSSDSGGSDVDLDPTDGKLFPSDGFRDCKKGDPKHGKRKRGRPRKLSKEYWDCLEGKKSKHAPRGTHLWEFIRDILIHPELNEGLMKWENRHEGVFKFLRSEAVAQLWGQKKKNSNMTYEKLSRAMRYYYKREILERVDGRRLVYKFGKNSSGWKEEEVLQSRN
# Outline: as §1
# CRX = CRX (Homo sapiens, UniProt O43186 1-299); details: protein: recombinant; tags: N-terminal GST; dsDNA, one strand shown
# Outline: as §1
# ETV1 = ETV1 (Homo sapiens, UniProt P50549 1-477); details: protein: recombinant; tags: N-terminal GST; dsDNA, one strand shown
# Outline: as §1
# ERF = biological target: T5, ERF (Homo sapiens, UniProt P50548 1-548); details: protein: recombinant; tags: N-terminal GST; dsDNA, one strand shown
# T5 sequence: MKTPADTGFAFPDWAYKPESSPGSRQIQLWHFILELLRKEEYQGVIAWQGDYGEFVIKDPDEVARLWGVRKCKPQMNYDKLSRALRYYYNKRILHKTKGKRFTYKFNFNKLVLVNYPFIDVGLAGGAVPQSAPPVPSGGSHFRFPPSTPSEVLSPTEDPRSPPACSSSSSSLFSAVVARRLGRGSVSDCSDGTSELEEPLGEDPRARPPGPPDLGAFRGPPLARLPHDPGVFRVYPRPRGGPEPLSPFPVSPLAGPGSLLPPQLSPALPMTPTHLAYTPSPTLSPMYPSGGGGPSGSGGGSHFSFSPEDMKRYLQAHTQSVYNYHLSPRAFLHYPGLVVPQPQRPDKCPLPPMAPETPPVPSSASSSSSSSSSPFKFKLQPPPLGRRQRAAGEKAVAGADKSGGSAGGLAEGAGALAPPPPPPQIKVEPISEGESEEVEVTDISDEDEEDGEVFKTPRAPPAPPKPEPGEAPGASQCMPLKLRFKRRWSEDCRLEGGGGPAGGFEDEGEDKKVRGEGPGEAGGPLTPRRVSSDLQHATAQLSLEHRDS
# Outline: as §1
# ETV3L = biological target: T6, ETV3L (Homo sapiens, UniProt Q6ZN32 1-361); details: protein: recombinant; tags: N-terminal GST; dsDNA, one strand shown
# T6 sequence: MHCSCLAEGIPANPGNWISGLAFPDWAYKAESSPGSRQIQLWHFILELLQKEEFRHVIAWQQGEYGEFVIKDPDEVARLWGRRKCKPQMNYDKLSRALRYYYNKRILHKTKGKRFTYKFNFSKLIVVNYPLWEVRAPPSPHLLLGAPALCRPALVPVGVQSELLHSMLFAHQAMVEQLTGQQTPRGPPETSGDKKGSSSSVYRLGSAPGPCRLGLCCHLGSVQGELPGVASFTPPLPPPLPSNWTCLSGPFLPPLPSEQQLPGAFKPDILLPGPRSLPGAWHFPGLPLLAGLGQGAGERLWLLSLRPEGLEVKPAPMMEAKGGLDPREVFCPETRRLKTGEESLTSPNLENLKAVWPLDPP
# Outline: as §1
# ETS2 = biological target: T7, ETS2 (Homo sapiens, UniProt P15036 1-469); details: protein: recombinant; tags: N-terminal GST; dsDNA, one strand shown
# T7 sequence: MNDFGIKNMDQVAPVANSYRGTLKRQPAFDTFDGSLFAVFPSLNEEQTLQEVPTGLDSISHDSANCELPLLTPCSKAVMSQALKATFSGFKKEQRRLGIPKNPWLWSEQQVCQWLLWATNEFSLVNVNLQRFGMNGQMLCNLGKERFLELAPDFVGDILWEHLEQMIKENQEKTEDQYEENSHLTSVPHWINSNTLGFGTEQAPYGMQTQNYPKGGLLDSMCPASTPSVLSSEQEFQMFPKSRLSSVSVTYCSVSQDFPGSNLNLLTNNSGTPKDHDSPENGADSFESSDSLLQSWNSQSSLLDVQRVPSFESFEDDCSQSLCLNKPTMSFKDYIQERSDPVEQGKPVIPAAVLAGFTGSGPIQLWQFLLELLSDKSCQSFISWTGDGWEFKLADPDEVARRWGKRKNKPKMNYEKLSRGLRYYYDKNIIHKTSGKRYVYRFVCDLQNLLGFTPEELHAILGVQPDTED
# Outline: as §1
# SPDEF = biological target: T8, SPDEF (Homo sapiens, UniProt O95238 1-335); details: protein: recombinant; tags: N-terminal GST; dsDNA, one strand shown
# T8 sequence: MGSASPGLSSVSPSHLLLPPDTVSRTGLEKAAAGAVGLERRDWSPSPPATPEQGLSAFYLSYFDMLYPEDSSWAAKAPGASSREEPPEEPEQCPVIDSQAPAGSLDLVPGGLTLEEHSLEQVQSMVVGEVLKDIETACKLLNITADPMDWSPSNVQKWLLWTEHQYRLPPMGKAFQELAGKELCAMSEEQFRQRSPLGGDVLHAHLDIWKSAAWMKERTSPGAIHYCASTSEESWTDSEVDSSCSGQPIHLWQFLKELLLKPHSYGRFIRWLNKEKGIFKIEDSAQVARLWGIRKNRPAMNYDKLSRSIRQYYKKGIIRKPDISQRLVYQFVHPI
# Outline: as §1
# ETV7 = biological target: T9, ETV7 (Homo sapiens, UniProt Q9Y603 1-341); details: protein: recombinant; tags: N-terminal GST; dsDNA, one strand shown
# T9 sequence: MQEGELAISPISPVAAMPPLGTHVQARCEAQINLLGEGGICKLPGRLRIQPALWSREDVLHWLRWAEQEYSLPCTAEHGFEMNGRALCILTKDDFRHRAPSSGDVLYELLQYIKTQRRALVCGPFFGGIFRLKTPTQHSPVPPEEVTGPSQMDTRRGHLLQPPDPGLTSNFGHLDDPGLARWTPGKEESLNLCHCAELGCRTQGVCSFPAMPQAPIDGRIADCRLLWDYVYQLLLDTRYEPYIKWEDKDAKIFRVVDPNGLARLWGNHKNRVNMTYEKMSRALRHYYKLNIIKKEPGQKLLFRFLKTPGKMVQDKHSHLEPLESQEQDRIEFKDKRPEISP
# Outline: as §1
# ELF5 = biological target: T10, ELF5 (Homo sapiens, UniProt Q9UKW6-2 1-255); details: protein: recombinant; tags: N-terminal GST; dsDNA, one strand shown
# T10 sequence: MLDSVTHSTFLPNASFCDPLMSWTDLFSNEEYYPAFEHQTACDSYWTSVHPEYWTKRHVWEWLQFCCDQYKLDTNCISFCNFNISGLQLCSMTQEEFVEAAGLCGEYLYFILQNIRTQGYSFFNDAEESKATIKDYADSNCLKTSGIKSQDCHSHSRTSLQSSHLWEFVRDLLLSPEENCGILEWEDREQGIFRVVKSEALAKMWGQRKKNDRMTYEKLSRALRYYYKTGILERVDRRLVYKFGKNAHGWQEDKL
# Outline: as §1
# ETV3 = biological target: T11, ETV3 (Homo sapiens, UniProt P41162-2 1-143); details: protein: recombinant; tags: N-terminal GST; dsDNA, one strand shown
# T11 sequence: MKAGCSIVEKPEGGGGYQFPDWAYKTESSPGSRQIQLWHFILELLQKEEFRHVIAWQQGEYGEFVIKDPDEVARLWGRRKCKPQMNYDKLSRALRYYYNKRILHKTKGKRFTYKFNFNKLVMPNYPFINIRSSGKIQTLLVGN
# Outline: as §1
# ETV6 = ETV6 (Homo sapiens, UniProt P41212 1-452); details: protein: recombinant; tags: N-terminal GST; dsDNA, one strand shown
# Outline: as §1
# Sequence of HSF1 (Q00613 whole entry): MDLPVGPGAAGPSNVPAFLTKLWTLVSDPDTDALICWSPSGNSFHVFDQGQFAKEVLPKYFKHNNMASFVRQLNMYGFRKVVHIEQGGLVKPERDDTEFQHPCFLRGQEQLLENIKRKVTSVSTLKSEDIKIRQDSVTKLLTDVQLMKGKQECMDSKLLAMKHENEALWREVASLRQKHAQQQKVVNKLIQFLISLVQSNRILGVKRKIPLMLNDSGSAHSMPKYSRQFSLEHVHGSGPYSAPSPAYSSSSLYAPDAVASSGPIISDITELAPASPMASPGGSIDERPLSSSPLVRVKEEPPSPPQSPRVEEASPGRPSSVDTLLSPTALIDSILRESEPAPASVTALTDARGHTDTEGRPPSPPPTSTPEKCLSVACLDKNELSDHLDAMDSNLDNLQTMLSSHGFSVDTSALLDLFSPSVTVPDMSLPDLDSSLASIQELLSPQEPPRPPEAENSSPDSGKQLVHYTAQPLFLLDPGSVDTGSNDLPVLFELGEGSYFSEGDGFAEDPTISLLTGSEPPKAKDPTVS
# Sequence of ETV1 (P50549 whole entry): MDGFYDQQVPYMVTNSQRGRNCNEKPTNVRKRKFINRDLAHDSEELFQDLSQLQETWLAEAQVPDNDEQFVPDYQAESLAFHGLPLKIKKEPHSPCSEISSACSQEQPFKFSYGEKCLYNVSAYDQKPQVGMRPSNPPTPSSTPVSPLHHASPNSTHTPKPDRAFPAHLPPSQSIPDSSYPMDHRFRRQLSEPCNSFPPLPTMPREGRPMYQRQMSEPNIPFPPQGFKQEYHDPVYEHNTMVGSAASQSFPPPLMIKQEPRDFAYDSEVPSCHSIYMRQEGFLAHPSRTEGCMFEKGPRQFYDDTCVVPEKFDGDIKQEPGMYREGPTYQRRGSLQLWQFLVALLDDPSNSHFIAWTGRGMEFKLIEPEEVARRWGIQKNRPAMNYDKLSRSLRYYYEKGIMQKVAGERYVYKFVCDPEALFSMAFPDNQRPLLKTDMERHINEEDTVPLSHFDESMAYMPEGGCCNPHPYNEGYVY
# Sequence of ETV6 (P41212 whole entry): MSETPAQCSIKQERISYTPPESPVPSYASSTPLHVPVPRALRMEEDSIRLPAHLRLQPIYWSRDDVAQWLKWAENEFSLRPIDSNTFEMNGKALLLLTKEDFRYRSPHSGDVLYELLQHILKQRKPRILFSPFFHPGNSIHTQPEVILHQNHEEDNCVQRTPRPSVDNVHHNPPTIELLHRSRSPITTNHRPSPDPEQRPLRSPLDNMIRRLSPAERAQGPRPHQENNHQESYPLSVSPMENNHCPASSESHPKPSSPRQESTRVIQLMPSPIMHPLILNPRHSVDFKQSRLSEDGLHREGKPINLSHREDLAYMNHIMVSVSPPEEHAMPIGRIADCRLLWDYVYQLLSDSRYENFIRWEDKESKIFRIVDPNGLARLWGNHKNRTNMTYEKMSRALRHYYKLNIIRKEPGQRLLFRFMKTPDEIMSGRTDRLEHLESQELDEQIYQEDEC
# Sequence of ELF4 (Q99607 whole entry): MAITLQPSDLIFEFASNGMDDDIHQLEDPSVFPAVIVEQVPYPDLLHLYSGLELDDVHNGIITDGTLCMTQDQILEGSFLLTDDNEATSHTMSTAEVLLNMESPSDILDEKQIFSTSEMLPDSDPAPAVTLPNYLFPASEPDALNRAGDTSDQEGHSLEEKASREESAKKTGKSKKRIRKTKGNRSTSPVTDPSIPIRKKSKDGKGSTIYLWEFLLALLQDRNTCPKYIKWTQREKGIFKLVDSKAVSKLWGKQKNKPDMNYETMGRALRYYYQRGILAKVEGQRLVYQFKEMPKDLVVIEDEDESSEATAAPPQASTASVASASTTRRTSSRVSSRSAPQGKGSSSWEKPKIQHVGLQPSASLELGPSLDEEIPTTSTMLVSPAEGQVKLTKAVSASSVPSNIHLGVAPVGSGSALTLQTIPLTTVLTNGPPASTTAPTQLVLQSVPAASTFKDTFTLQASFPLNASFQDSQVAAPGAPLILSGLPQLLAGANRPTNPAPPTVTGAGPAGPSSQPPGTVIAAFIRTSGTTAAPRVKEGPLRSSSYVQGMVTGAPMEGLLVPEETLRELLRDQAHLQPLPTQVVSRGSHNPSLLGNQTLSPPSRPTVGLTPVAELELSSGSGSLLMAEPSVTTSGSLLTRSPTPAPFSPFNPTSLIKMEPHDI
# Sequence of ETV5 (P41161 whole entry): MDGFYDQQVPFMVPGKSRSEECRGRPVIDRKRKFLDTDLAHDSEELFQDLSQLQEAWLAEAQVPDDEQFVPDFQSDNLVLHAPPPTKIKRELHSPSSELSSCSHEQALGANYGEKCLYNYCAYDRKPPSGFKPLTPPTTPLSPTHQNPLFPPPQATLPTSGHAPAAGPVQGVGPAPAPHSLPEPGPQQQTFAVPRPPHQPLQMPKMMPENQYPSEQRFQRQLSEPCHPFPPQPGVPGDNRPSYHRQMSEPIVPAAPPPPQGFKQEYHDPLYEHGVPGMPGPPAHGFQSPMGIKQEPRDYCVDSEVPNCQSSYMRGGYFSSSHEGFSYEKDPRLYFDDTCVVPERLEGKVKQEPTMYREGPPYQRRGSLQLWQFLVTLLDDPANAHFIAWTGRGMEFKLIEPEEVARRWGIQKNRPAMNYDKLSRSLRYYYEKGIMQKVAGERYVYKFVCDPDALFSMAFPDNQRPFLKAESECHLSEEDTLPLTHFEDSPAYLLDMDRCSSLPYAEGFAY
# Sequence of CRX (O43186 whole entry): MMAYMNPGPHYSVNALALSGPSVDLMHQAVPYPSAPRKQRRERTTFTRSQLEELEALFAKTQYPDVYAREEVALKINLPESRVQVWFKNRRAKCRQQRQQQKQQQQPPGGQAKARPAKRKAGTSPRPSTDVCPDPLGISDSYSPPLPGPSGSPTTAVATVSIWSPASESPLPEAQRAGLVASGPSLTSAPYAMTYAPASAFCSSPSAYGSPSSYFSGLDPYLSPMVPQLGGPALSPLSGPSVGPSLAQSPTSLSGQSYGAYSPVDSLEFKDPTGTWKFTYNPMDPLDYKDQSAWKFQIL
sequence,measurement,setting,value
CATGAT,binding signal,FEV,"1.06 fold enrichment (6-mer frequency, TF over GST control)"
same,binding signal,ETV5,"1.08 fold enrichment (6-mer frequency, TF over GST control)"
same,binding signal,HSF1,"1.1 fold enrichment (6-mer frequency, TF over GST control)"
same,binding signal,SPIC,"1.14 fold enrichment (6-mer frequency, TF over GST control)"
same,binding signal,ELF4,"1.17 fold enrichment (6-mer frequency, TF over GST control)"
same,binding signal,ELK4,"1.13 fold enrichment (6-mer frequency, TF over GST control)"
same,binding signal,ELF3,"1.08 fold enrichment (6-mer frequency, TF over GST control)"
same,binding signal,CRX,"1.17 fold enrichment (6-mer frequency, TF over GST control)"
same,binding signal,ETV1,"1.07 fold enrichment (6-mer frequency, TF over GST control)"
same,binding signal,ERF,"1 fold enrichment (6-mer frequency, TF over GST control)"
same,binding signal,ETV3L,"1.13 fold enrichment (6-mer frequency, TF over GST control)"
same,binding signal,ETS2,"1.07 fold enrichment (6-mer frequency, TF over GST control)"
same,binding signal,SPDEF,"1.01 fold enrichment (6-mer frequency, TF over GST control)"
same,binding signal,ETV7,"1.02 fold enrichment (6-mer frequency, TF over GST control)"
same,binding signal,ELF5,"1.1 fold enrichment (6-mer frequency, TF over GST control)"
same,binding signal,ETV3,"1.09 fold enrichment (6-mer frequency, TF over GST control)"
same,binding signal,ETV6,"1.09 fold enrichment (6-mer frequency, TF over GST control)"
